Source: PubChem
TGFb inhibitor = qHTS for Inhibitors of TGF-b; HepG2 CAGA-GFP TGF-b/SMAD3 reporter, GFP fluorescence, 18 h; TGF-beta stimulated, 500 pg/mL final; Potency, µM (doses to about 46.1 µM), for the others: top-dose activity, negative = inhibition, most hits filed as inhibitors; 410,000 tested, 1.2% active; AID 588855, 2011; also: % is scaled to controls: 0 for no effect and ±100 for the full control effect; nearly all actives have a fitted effect of over 65% in size
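Inhibition was scored as loss of TGF-beta-induced (500 pg/mL final, 18 hours, 37 degrees C) GFP in HEPG2 cells carrying a CAGA-GFP reporter, in DMEM with 1% FBS. Well GFP was summed per cell; Activity was normalised to unstimulated and stimulated DMSO wells, then concentration-response fitting.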
TDP1 cell noCPT = qHTS for Inhibitors of human tyrosyl-DNA phosphodiesterase 1 (TDP1): qHTS in cells in absence of CPT. DT40 Tdp1-/- hTDP1 cells, no CPT, ATP luminescence, 48 h. Potency, µM (series often up to 46.2 µM), for the others: at the highest dose activity change, negative = growth inhibition, most hits filed as inhibitors. 420,000 tested, 15% active; also: % is scaled to controls: 0 for no effect and ±100 for the full control effect; nearly all actives have a fitted effect of over 55% in size
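Stably hTDP1-transfected Tdp1-null chicken DT40 cells were treated with library compounds minus camptothecin and grown for at least 48 hr at 37 °C, after which cellular ATP was quantified by luminescence.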
HT1080 IDH1KD tx = qHTS for induction of synthetic lethality in tumor cells producing 2HG: qHTS for the HT-1080-IDH1KD cell line. HT-1080 IDH1 knockdown viability, ATP luminescence, 48 h. Potency, µM (titrated, usually from 46.1 µM), for inactives: top-dose activity, negative = toxicity, actives largely listed as cytotoxic. 360,000 tested, 2% active;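 also: 0% = DMSO wells and -100% = cell-free medium wells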
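After a 2 h attachment period, IDH1KD HT-1080 cells took pin-transferred compound for 48 h at 37 °C; ATP-based luminescence after 10 min room-temperature reagent incubation reported viability.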
DT40 TDP1 CPT = qHTS for Inhibitors of human tyrosyl-DNA phosphodiesterase 1 (TDP1): qHTS in cells in presence of CPT. chicken DT40 Tdp1-/-;hTDP1 cells + 20 nM CPT, ATP luminescence, 48 h. Potency, µM (titrated, usually from 46.2 µM), for the others: at the highest dose activity change, negative = growth inhibition, hits mostly inhibitors. 420,000 tested, 12% active. AID 686979, 2013; also: % is scaled to controls: 0 for no effect and ±100 for the full control effect; nearly all actives have a fitted effect of over 55% in size
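Cell growth measured by CellTiter-Glo luminescence after a minimum 48 h, 37 C compound exposure with 20 nM CPT in Tdp1-knockout DT40 cells stably expressing hTDP1, seeded 400/well; qHTS titration format.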
HepG2 tox = qHTS for Inhibitors of TGF-b: Cytotox Counterscreen. Potency, µM (highest dose often 46.1 µM), for the others: at the top dose activity change, negative = cytotoxicity, actives largely listed as cytotoxic. 410,000 tested, 0.76% active. HepG2 CAGA-GFP viability, ATP luminescence, 18 h
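CellTiter-Glo luminescence gave cytotoxicity after 18 hours at 37 degrees C. The cells were HepG2 CAGA-GFP in 1% FBS DMEM, stimulated with 500 pg/mL TGF-beta after compound addition. %Activity was normalised to no-cell wells (complete cell-killing) and DMSO (no toxicity), and curves were fitted and classified.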
HT1080NT lethal = qHTS for induction of synthetic lethality in tumor cells producing 2HG: qHTS for the HT-1080-NT fibrosarcoma cell line; HT-1080-NT fibrosarcoma viability, CellTiter-Glo ATP luminescence, 48 h; Potency, µM (highest dose often 46.1 µM), for the others: at the highest dose activity, negative = less viability, actives largely listed as cytotoxic; 360,000 tested, 1.6% active; AID 686970, 2013;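 also: NT is the 2HG producing partner of a matched IDH1 knockdown line; 0% = DMSO-treated cells and -100% = media-only wells without cells; nearly all actives have a fitted effect of over 55% in size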
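Toxicity toward the 2HG-producing NT line was scored as %Activity, normalised to DMSO and no-cell wells, from CellTiter-Glo luminescence after 48 hours' treatment.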
Numbers without * were called inactive; ? = inconclusive; · = no result given; ! = not confirmed by another sample; [ ] = remark or other dose. Only some compounds are listed: those with a hit (about 17% of all), similar ones and a draw of the others. Calls follow the shape of the dose curve; as a rule, active = well fitted curve in the direction sought with a large enough effect; inconclusive = small, poorly fitted or top-dose-only effect, or another doubt; inactive = no such curve, though single readings can be large; an effect the other way counts as inactive or inconclusive. Potency is read from the fitted curve at half-maximal effect.

SMILES	TGFb inhibitor	TDP1 cell noCPT	HT1080 IDH1KD tx	DT40 TDP1 CPT	HepG2 tox	HT1080NT lethal
O=C1C2CCCC1C(N1CCCCC1)CC2 (configuration not stated)	10%	-6%	-1%	15%	-54%	2%
O=C(c1c[nH]c2ccc(S(=O)(=O)N3CCOCC3)cc2c1=O)N1CCC2(CC1)OCCO2	-2%	-1%	15%	-10%	-15%	22%
CCC1C2CC3C4N(C)c5ccccc5[C@]45CC(C2C5O)N3C1O (some centres not stated)	·	0.37µM*	·	0.46µM*	·	·
Cc1ccc(NC(=O)N(Cc2ccc3c(c2)OCO3)C2CCN(Cc3ccccc3)CC2)cc1C	?	29µM*	·	?	-24%	·
CC1Oc2cc3c(-c4c(O)cc(O)c5c(O)c6c(cc45)OC(C)C(C)C6=O)c(O)cc(O)c3c(O)c2C(=O)C1C (configuration not stated)	14µM*	0.12µM*	8.2µM*	0.016µM*	11µM*	4.6µM*
N#CC(C#N)=Cc1ccc([N+](=O)[O-])c(O)c1	·	-9%[92.5 µM]	·	-5%[92.5 µM]	·	·
CSc1ccc(C(=O)C2CCCN(Cc3cc4ccccc4[nH]3)C2)cc1 (configuration not stated)	?	?	?	?	0%	23µM*
COc1ccc(N2C(=O)/C(=C/c3ccc(C)o3)C(=O)NC2=S)cc1	1%	?	17%	15µM*	4%	10%
CC(C)CNC(=O)c1c(N)n(Cc2ccco2)c2nc3ccccc3nc12	22µM*	?	?	?	-87%	?
CC1(C)N2CC3([N+](=O)[O-])CN1CC([N+](=O)[O-])(C2)C3	40%	-2%	3%	16%	91%	6%
CC1(C)Cc2c(sc3nc4n(-c5ccccc5)c(=O)c(CCC(=O)O)nn4c(=O)c23)CO1	24%	-29%	-4%	?	8%	6%
O=C(NCc1ccc(Cl)cc1)C(=O)NCC(c1cccnc1)N1CCN(c2ccccc2)CC1 (configuration not stated)	3%	7.3µM*	·	9.2µM*	-18%	·
C=CCN1C(=O)NC(=O)/C(=C/c2ccc(OC)c(COc3ccc(NC(C)=O)cc3)c2)C1=O	-14%	3.7µM*	?	2.6µM*	-52%	?
CC(N)Cc1cn(Cc2ccccc2)c2ccccc12 (configuration not stated)	?	21µM*	?	?	-50%	?
CC(C)=CCC/C(C)=C/CNC(=O)C[C@H]1C[C@H](C(=O)N(C(C)C)C(C)C)[C@@]2(C)c3[nH]c4ccc(Cl)cc4c3CCN2C1=O	-23%	?	11%	?	-4%	5%
O=C(c1ccco1)c1cn(Cc2ccc(Cl)cc2)c2ccccc12	?	?	?	-113%	1%	?
CC(C)C(Br)C(=O)NC(N)=O (configuration not stated)	·	2%	·	12%	·	·
O=C(/C=C/c1ccc2c(c1)OCO2)c1c(O)n(CCC2=CCCCC2)c(=O)[nH]c1=O	-12%	5.8µM*	3%	?	5%	6%
CC(=O)Oc1ccc(/C=C/c2cc(OC(C)=O)cc(OC(C)=O)c2)cc1	·	12µM*	·	?	·	·
Cn1cc[n+](C)c1P(=S)(c1ccccc1)c1ccccc1	-39%	21µM*	4%	10µM*	-1%	-1%
